This is part of a sample that, as a whole, favours compounds with a hit. Of some 83,000 tested, about 20% had one in any assay.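 Step 1: grow cells in 96-well plates. Step 2: add test compound at a single concentration. Step 3: incubate 48 h. Step 4: record percent growth.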 Active and inactive are the calls of the source.

For 40 molecules, growth results are on record in PubChem BioAssay (NCI).

The experiment concerns CAKI-1 renal. Kind of experiment: NCI-60 one-dose screen, 48 h (100 = growth as untreated, 0 = no growth, -100 = all killed). Conditions: 10 µM unless noted. As to the method: Growth inhibition of the CAKI-1 human tumor cell line is measured as a screen for anti-cancer activity. Cells are grown in 96 well plates and exposed to the test compound for 48 hours. Compounds are tested at a single concentration, which is 10^-5 M for most compounds. The reported endpoint is percent growth (GI% or GIPRCNT), where numbers from 0 - 100% represent growth inhibition, and numbers from -100% - 0 represent cell death. For example, a value of 40 represents 60% growth inhibition. A value of 0 means no net growth occurred over the course of the experiment. A value of -40 indicates 40% of cells at the beginning of the experiment died by the end of the experiment. A value of -100 means all cells are dead at the end of the experiment.
NCI-60 Human Tumor Cell Lines Screen was performed using the standard one-dose NCI protocol, which is described in more detail at https://dtp.cancer.gov/discovery_development/nci-60/default.htm.
Compounds with GIPRCNT values below 10 were considered active. Activity score was based on GIPRCNT using the following formula: […]
Score is 0 for GIPRCNT values of 100 or above, 50 for GIPRCNT values of 0, and 100 for GIPRCNT values of -100.
In the case of `O=C1CC(=NCC(=O)n2c(-c3ccccc3)nc3ccccc32)NN1`, the growth is 75.9% (inactive). For `CC(C)(CCCN=C(N)Nc1ccc(Cl)cc1)c1ccc(F)cc1`, the growth is 74.7% (inactive).

With `C=C1C(=O)O[C@H]2[C@H]1CC/C(COC(=O)NCc1ccc(OC)c(OC)c1)=C\CC[C@@]1(C)O[C@@H]21`, the growth was 32.9% (inactive). Consider `COc1cc2c(cc1-c1c(C)noc1C)ncc1nc(C3CCCC3)n([C@H](C)COC(F)F)c12`, for which the growth is 18.7% (inactive). Consider `O=S(=O)(Nc1ccc(Cl)c(F)c1)c1ccc(-c2cnc(C3CC3)o2)cc1`, for which the growth is 32.1% (inactive). In the case of `COc1ccc2c(c1)C(=O)/C(=C/c1ccccn1)CC2`, the growth is 74.4% (inactive).

In the case of `C#Cc1cccc(NC(=O)c2ccccc2NC(=O)C=C)c1`, the growth was 97.3% [8.25 µM] (inactive). Turning to `CN1CCN(c2ccc3nc(-c4ccc(OCCCCN5CCN(CCCCN6C(=O)c7cccc8cccc(c78)C6=O)CC5)cc4)[nH]c3c2)CC1`, the growth is 33.1% (inactive). In the case of `O=C1/C(=C/c2ccccc2O)N=C2SCCCN12`, the growth is 85.1% (inactive). Under `COc1ccc(/C=C(\C#N)C(=O)Nc2cccc(Nc3nc(SC)nc(-c4cccc([N+](=O)[O-])c4)c3C#N)c2)cc1OC` stands 92.7% (inactive); under `Cc1ccc(NC(=O)/C=C/c2ccccc2)c(C(N)=O)c1`, 6.55% (active); under `Oc1ccccc1-c1nnc(CNc2ccc(Cl)cc2)o1`, 17% (inactive). As to `COc1cc(CNc2oc(-c3ccccc3)c(-c3ccccc3)c2C#N)cc(CN2CCN(C)CC2)c1O`, the growth is 66% (inactive).

Consider `Cc1cc(C)nc(SC2=C(Nc3cccc(Cl)c3C)C(=O)N(Cc3ccccc3)C2=O)n1`, for which the growth is 60.8% [30 µM] (inactive). Take `COc1cc(-c2ccc3c(c2)NC(=O)/C3=C\c2ccc[nH]2)ccc1O`: the growth is 11.2% (inactive).

For the molecule `COc1ccc2nc(NC(=O)CSc3nnc4n3S(=O)(=O)c3ccccc3N4c3ccccc3)sc2c1`, the growth was -0.617% (active). For `CCCCCCN(CCCCCC)CCC(O)c1ccc2ccccc2c1` (stereo not given), the growth is 53% (inactive).

Turning to `Cc1ccc2c(C(C[N+](=O)[O-])c3ccccc3F)c(-c3ccccc3)[nH]c2c1` (stereo not given), the growth was 32.9% (inactive).

With `COc1ccc2c(c1)c(-c1nonc1-c1cn(C)c3ccccc13)cn2C`, the growth is 30.1% (inactive).

For `CCOC(=O)n1cc(-c2nonc2-c2cn(C)c3ncccc23)c2ccccc21`, the growth is 58.1% (inactive). Regarding `Cc1cc(NS(=O)(=O)c2ccc(-c3cnc(C4CC4)o3)cc2)ccc1Cl`, the growth is 34.7% (inactive). As to `COc1cc2c(cc1-c1c(C)noc1C)ncc1nc(C3CCOCC3)n([C@H](C)COC(F)F)c12`, the growth is 26.7% (inactive).

As for `COc1ccc(S(=O)(=O)N2CC3(COC3)C2)cc1NC(=O)c1[nH]c(C)c2c1CCCCC2=O`, the growth was 20% (inactive). In the case of `O=C1C=C(O)C(=O)C(CC2=C(O)C(=O)C=C(O)C2=O)=C1O`, the growth is 104% (inactive). In the case of `O=C1OC(c2ccccc2)C(O)=C1c1ccccc1` (stereo not given), the growth was 95% (inactive). As for `C#CC(F)(F)[C@]1(O)CC[C@H]2[C@@H]3CCC4=CC(=O)CCC4=C3[C@@H](c3ccc(C4CC4)cc3)C[C@@]21C`, the growth is -73.3% (active).

`Cn1ncc2c(=O)nc3c(-c4ccccc4)n[nH]n3c21`: the growth is 74.4% (inactive). `O=C(O)COc1ccc(Cl)cc1C1CCCCC1`: the growth is 99.4% (inactive).

In the case of `Cn1c(O)c(N=NC(=O)c2cc(-c3ccccc3)on2)c2ccccc21`, the growth was 90.4% (inactive). Turning to `CCCCn1c(-c2ccc(C(=O)O/N=C(\N)c3ccc4c(c3)OCO4)cc2)nc(-c2ccccc2)c1-c1ccccc1`, the growth is 11.5% (inactive).

As for `Cc1ccc(C2Oc3ccccc3C3CC(c4cccs4)=NN32)cc1` (stereo not given), the growth was 82.3% (inactive).

`COc1cc(C(=O)Oc2ccccc2OC(=O)c2cc(OC)c(OC)c(OC)c2)cc(OC)c1OC`: the growth is 91.6% (inactive). Consider `COc1cc2nc(N3CCCC3)nc(NCCc3ccccc3)c2cc1OC`, for which the growth was 80.5% (inactive). Take `O=C1c2cccc3cccc(c23)C(=O)N1CCCCN1CCN(CCCCOc2ccc(-c3nc4ccc(N5CCOCC5)cc4[nH]3)cc2)CC1`: the growth was 79.8% (inactive). In the case of `CC1(C)CC[C@]2(C(=O)Nc3ccccn3)CC[C@]3(C)C(=CC[C@@H]4[C@@]5(C)C/C(=C/c6cccnc6)C(=O)C(C)(C)[C@@H]5CC[C@]43C)[C@H]2C1`, the growth is 36.3% (inactive). Under `CC(C)(C)c1cc(C(C)(C)C)cc(S(=O)(=O)Nc2cc3ccccc3cc2C(=O)NCCN)c1` stands 64% (inactive); under `Cc1nc2c3c(-c4ccccc4)c(-c4ccccc4)oc3ncn2n1`, 88.6% (inactive). As to `Nc1ccc(S(=O)(=O)O)c2ccc(N=Nc3ccc(N=Nc4ccc(S(=O)(=O)O)cc4)c4ccccc34)c(O)c12`, the growth was 95.3% (inactive). Under `COc1cc2c(cc1-c1c(C)noc1C)ncc1nc(C3CCC(F)(F)CC3)n([C@H](C)COC(F)F)c12` stands 35.4% (inactive). As for `NC(=NCCCOc1ccc(Cl)cc1)Nc1ccc(C(F)(F)F)cc1`, the figure is 60.5% (inactive).
